Test results: PubChem BioAssay AID1159580 (chemical genetic matrix, 2015)
The campaign covered roughly 5,500 compounds. About 2,000 (36%) were called active. Not shown: some 18% with an inconclusive outcome. Cut-off read from the data, not from the text of the source: active = normalized growth mostly below about 0.91 (no sharp cut-off); inconclusive = no clear call, values can overlap the other calls; inactive = mostly above about 0.92. This is one part of the list.

Assay: chemical genetic growth profiling, strain panel (AID 1159580);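 note: tested at 20 µM; growth read once vehicle control cultures reached saturation at 30 °C; 1 = growth at the plate median or of vehicle wells; lower values mean less growth of the strain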
Conditions: S. cerevisiae deletion strains, growth OD

Measured: normalized growth

CC(C)c1ccc(NCC(O)CSc2ccccc2)cc1 (stereo unspecified)
active: locus YHR030C, strain SLT2, stronger effect = lower value 0.655 | locus YKL048C, strain ELM1, stronger effect = lower value 0.731 | locus YLR113W, strain HOG1, stronger effect = lower value 0.405 | locus YPL256C, strain CLN2, stronger effect = lower value 0.621
inactive: locus YAR019C, strain CDC15, stronger effect = lower value 0.956 | locus YBL105C, strain PKC1, stronger effect = lower value 0.957 | locus YBR135W, strain CKS1, stronger effect = lower value 0.952 | locus YBR136W, strain MEC1, stronger effect = lower value 0.952 | locus YBR160W, strain CDC28, stronger effect = lower value 0.966 | locus YDL017W, strain CDC7, stronger effect = lower value 0.969 | locus YDL028C, strain MPS1, stronger effect = lower value 0.955 | locus YDL101C, strain DUN1, stronger effect = lower value 0.951 | locus YDL108W, strain KIN28, stronger effect = lower value 0.943 | locus YDL132W, strain cdc53, stronger effect = lower value 0.948 | locus YDL214C, strain PRR2, stronger effect = lower value 0.808 | locus YDR052C, strain DBF4, stronger effect = lower value 0.974 | locus YDR054C, strain cdc34, stronger effect = lower value 0.947 | locus YDR226W, strain ADK1, stronger effect = lower value 0.983 | locus YDR477W, strain SNF1, stronger effect = lower value 0.805 | locus YER123W, strain YCK3, stronger effect = lower value 0.755 | locus YER133W, strain GLC7, stronger effect = lower value 0.796 | locus YFL009W, strain cdc4, stronger effect = lower value 0.952 | locus YFL029C, strain CAK1, stronger effect = lower value 0.952 | locus YFR003C, strain YPI1, stronger effect = lower value 0.959 | locus YFR019W, strain FAB1, stronger effect = lower value 0.928 | locus YFR028C, strain CDC14, stronger effect = lower value 0.957 | locus YGR040W, strain KSS1, stronger effect = lower value 0.801 | locus YGR052W, strain FMP48, stronger effect = lower value 0.717 | locus YGR092W, strain DBF2, stronger effect = lower value 0.696 | locus YHR079C, strain IRE1, stronger effect = lower value 0.7 | locus YHR082C, strain KSP1, stronger effect = lower value 0.733 | locus YHR205W, strain SCH9, stronger effect = lower value 0.756 | locus YIL147C, strain SLN1, stronger effect = lower value 0.952 | locus YJL095W, strain BCK1, stronger effect = lower value 0.708 | locus YJL128C, strain PBS2, stronger effect = lower value 0.968 | locus YJL157C, strain FAR1, stronger effect = lower value 0.845 | locus YJR016C, strain ILV3, stronger effect = lower value 0.962 | locus YJR066W, strain TOR1 (second series), stronger effect = lower value 0.819 | locus YJR066W, strain TOR1, stronger effect = lower value 0.786 | locus YKL067W, strain YNK1, stronger effect = lower value 0.834 | locus YKL101W, strain HSL1, stronger effect = lower value 0.746 | locus YKL193C, strain SDS22, stronger effect = lower value 0.944 | locus YKL203C, strain TOR2, stronger effect = lower value 0.814 | locus YLR133W, strain CKI1, stronger effect = lower value 0.843 | locus YLR403W, strain SFP1, stronger effect = lower value 0.842 | locus YML070W, strain DAK1, stronger effect = lower value 0.766 | locus YMR001C, strain CDC5, stronger effect = lower value 0.956 | locus YMR205C, strain PFK2 (second series), stronger effect = lower value 0.815 | locus YMR277W, strain FCP1, stronger effect = lower value 0.953 | locus YNL006W, strain LST8, stronger effect = lower value 0.962 | locus YNL020C, strain ARK1, stronger effect = lower value 0.812 | locus YNL161W, strain CBK1, stronger effect = lower value 0.963 | locus YNL183C, strain NPR1, stronger effect = lower value 0.64 | locus YNL207W, strain RIO2, stronger effect = lower value 0.951 | locus YNL222W, strain SSU72, stronger effect = lower value 0.953 | locus YNL307C, strain MCK1 (second series), stronger effect = lower value 0.802 | locus YOL078W, strain AVO1, stronger effect = lower value 0.958 | locus YOL136C, strain PFK27, stronger effect = lower value 0.781 | locus YOR061W, strain CKA2, stronger effect = lower value 0.856 | locus YOR119C, strain RIO1, stronger effect = lower value 0.761 | locus YOR231W, strain MKK1, stronger effect = lower value 0.634 | locus YOR329C, strain SCD5, stronger effect = lower value 0.964 | locus YPL031C, strain PHO85, stronger effect = lower value 0.74 | locus YPL153C, strain RAD53, stronger effect = lower value 0.741 | locus YPL204W, strain HRR25, stronger effect = lower value 0.696 | locus YPL209C, strain IPL1, stronger effect = lower value 0.964 | locus YPR025C, strain CCL1, stronger effect = lower value 0.957 | locus YPR106W, strain ISR1, stronger effect = lower value 0.94 | locus YPR111W, strain DBF20, stronger effect = lower value 0.936 | strain NNK1, stronger effect = lower value 0.913 | strain TSCII, stronger effect = lower value 0.954
